“And” between values parts separate entries of the source, which are not always exact repeats. Equal entries are not always repeated. Inconclusive results are not listed. A call without a number means that no potency is given here. More than one record can exist for a structure, and the calls need not agree. The source made the active and inactive calls. Unless noted, calls follow the shape of the dose curve; as a rule, active = well fitted curve in either direction with a large enough effect (not every such curve was filed as active); inconclusive = small, poorly fitted or top-dose-only effect, or another doubt; inactive = flat fitted curve, though single readings scatter.
Legend:
[1] = AP1 Signaling Pathway (AID 357);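 also: ME-180 reporter cells stimulated with EGF at its EC50 level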
Method in brief: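 First, ME-180 AP-1-bla cells were cultured overnight at 37 °C in low-serum Opti-MEM. Next, titrated compounds with EC50 EGF were incubated 5 hours. Finally, CCF4 was added for 2.5 hours and the 460/530 nm ratio recorded.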

[2] = NFAT Signaling Pathway (AID 444); settings: Jurkat NFAT-bla M1, carbachol, beta-lactamase ratio, 5 h; at 17.2 µM (top of the series) unless noted;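 also: carbachol stimulus at about its EC50 of 1 µM final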
Method in brief: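 Jurkat cells with NFAT-driven β-lactamase reporter and co-expressed M1 receptor, stimulated with carbachol (final 1 uM, ~EC50), compound titration, 5 h at 37 °C. CCF4 loaded 1 h at RT; 460/530 nm ratio gave %activity and AC50.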

[3] = Stat Signaling Pathway (AID 446);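 also: ME-180 cervical cancer cells given 40 pM IL-6 alongside compound; SIE-controlled beta-lactamase reporter measured as 460/530 nm FRET emission ratio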
Method in brief: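 ME-180 cells carrying a SIE-driven beta-lactamase reporter are stimulated with 40 pM IL-6 for 5 h at 37C in the presence of compound. The 460/530 nm FRET substrate ratio is read after 2.5 h at RT. Data are normalised to 300 pM IL-6 and to 125 nM JAK inhibitor controls.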

[4] = target: Glucocorticoid receptor (Homo sapiens) (UniProt P04150); test: GR-GFP Redistribution (AID 450;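 active = compounds whose dose series gives a full or clear partial fitted curve of increased nuclear translocation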; also: potency is read from the fitted curve at half-maximal effect); settings: U2OS GR-GFP nuclear translocation, laser cytometry, 2 h
Chain of Glucocorticoid receptor (Homo sapiens) (P04150 whole entry, looked up, the tested form may be a part): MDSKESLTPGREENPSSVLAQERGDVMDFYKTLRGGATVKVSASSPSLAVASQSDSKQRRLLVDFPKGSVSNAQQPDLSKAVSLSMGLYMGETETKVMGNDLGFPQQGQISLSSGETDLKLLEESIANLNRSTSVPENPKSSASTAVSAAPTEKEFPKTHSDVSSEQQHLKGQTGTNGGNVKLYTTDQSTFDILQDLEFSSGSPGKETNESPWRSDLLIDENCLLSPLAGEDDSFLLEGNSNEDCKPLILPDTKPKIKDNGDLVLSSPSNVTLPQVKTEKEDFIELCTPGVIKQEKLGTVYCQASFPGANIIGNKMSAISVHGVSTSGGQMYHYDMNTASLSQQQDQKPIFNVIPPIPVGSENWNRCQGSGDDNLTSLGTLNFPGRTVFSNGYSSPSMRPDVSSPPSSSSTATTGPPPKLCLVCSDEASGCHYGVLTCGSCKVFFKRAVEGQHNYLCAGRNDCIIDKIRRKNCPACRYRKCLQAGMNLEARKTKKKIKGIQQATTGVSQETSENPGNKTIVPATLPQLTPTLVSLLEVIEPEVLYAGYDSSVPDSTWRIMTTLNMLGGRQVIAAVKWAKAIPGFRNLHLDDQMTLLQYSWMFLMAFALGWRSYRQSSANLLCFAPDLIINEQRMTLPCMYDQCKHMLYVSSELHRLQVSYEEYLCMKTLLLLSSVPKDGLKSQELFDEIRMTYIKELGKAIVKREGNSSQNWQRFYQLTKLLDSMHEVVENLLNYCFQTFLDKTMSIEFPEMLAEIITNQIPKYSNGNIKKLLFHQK

[5] = target: Glucocorticoid receptor (Homo sapiens) (UniProt P04150); test: GR-EFC Redistribution (AID 451; calls by dose curve; also: potency is read from the fitted curve at half-maximal effect); settings: CHO-K1 GR-EFC translocation, beta-gal luminescence, 2 h
Method in brief: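 CHO-K1 cells expressing nuclear EA and GR-ED fragments of b-gal; compounds titrated up to 46 uM final, 2 h at 37 C. GR nuclear translocation read as complemented b-gal luminescence after 1 h RT detection.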

[6] = target: Mitogen-activated protein kinase 10 (Mus musculus) (UniProt Q61831); test: JNK3 AlphaScreen Assay (AID 530);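 also: kinase came from lysate of stimulated human HepG2 cells; signal reports phosphorylation of biotinylated GST-cJun 1-79 at Ser73 with 10 µM ATP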
Method in brief: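 Pre-activated (IL-1β/TNFα) JNK3 in HepG2 lysates phosphorylates biotin-GST-cJun(1-79), 10 uM ATP; anti-phospho-cJun(Ser73) AlphaScreen read at room temperature, pH 7.6 Tris buffer. Compounds pre-incubated 15 min as titrations.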

[7] = target: 3',5'-cyclic-AMP phosphodiesterase 4B (Homo sapiens) (UniProt Q07343); test: qHTS Assay for Inhibitors of PDE-IV (AID 607; active = well fitted activation curve with a large enough effect in the main read-out, with a control signal flat, not every such curve was filed as active)
Chain of 3',5'-cyclic-AMP phosphodiesterase 4B (Homo sapiens) (Q07343 whole entry, looked up): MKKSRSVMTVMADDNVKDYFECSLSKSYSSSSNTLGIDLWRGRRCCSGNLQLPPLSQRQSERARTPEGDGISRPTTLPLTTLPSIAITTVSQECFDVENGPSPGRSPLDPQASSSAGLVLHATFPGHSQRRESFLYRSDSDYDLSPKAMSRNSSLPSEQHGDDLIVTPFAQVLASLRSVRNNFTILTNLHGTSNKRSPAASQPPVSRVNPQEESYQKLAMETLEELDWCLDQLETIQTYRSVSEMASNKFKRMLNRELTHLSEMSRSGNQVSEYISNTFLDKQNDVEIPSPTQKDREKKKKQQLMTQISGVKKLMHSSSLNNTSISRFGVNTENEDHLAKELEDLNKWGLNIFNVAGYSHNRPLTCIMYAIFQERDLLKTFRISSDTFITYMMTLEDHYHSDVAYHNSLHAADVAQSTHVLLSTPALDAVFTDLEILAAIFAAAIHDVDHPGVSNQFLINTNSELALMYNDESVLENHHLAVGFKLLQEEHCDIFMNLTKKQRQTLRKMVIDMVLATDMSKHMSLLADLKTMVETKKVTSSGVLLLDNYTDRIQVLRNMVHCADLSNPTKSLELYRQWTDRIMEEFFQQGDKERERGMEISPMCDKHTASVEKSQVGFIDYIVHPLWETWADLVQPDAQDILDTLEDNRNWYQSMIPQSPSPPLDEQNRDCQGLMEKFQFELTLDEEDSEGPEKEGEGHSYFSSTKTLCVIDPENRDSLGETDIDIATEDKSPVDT
Method in brief: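 HEK293 ACTOne cells with CNG channel (1000/well), endogenous PDE4; membrane potential dye, compounds up to 22.9 uM final. Fluorescence Ex 535/Em 590; RO 20-1724 (100 uM final) as reference.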

[8] = qHTS Assay for Lipid Storage Modulators (AID 1519; calls by dose curve); settings: Drosophila S3 cells, BODIPY lipid droplet/cell ratio, laser cytometry, cells loaded with oleic acid
Method in brief: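 Cells seeded at 5,000 per well were treated with compounds over a concentration series and loaded with oleic acid (400 uM, as added). Lipid droplet fluorescence (488 nm excitation, 500-530 nm channel) was read by laser-scanning cytometry and normalized to 20 uM Triacsin C.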

[9] = target: ATP-dependent 6-phosphofructokinase (Trypanosoma brucei brucei) (UniProt O15648); test: qHTS Assay to Find Inhibitors of T. brucei phosphofructokinase: hit validation (AID 492961; active = well fitted curve in the direction sought with a large enough effect; an effect the other way counts as inactive or inconclusive;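 also: luminescence reports ADP formed as PFK phosphorylates fructose-6-phosphate with ATP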)
Chain of ATP-dependent 6-phosphofructokinase (Trypanosoma brucei brucei) (O15648 whole entry, looked up): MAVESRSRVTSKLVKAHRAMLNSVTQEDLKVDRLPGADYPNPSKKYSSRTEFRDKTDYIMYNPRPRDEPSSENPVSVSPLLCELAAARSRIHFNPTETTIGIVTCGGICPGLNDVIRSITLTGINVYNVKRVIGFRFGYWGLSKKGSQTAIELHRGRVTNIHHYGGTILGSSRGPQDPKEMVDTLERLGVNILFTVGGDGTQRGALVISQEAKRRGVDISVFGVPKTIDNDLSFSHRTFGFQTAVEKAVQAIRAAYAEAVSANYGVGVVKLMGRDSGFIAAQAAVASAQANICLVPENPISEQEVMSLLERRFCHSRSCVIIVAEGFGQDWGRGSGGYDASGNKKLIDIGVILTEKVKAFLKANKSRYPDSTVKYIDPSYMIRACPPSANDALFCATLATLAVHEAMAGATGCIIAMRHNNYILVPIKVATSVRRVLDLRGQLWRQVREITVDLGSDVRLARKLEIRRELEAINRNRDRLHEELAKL
Method in brief: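 Inhibition of parasite PFK is measured as reduced ADP formation, quantified via luciferase after ATP depletion. Assay used 0.1 mM ATP, 0.5 mM F6P, 1.25 nM enzyme, 45 min incubation.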

[10] = target: Ubiquitin carboxyl-terminal hydrolase 1 (Homo sapiens) (UniProt O94782); test: Inhibitors of USP1/UAF1: Pilot qHTS (AID 504865; active = well fitted curve in the direction sought with a large enough effect; an effect the other way counts as inactive or inconclusive;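 also: rhodamine fluorescence freed from ubiquitin-rhodamine substrate followed over time; top concentration of the series differs between compounds; nearly all actives have a fitted effect of over 35% in size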)
Chain of Ubiquitin carboxyl-terminal hydrolase 1 (Homo sapiens) (O94782 whole entry, looked up): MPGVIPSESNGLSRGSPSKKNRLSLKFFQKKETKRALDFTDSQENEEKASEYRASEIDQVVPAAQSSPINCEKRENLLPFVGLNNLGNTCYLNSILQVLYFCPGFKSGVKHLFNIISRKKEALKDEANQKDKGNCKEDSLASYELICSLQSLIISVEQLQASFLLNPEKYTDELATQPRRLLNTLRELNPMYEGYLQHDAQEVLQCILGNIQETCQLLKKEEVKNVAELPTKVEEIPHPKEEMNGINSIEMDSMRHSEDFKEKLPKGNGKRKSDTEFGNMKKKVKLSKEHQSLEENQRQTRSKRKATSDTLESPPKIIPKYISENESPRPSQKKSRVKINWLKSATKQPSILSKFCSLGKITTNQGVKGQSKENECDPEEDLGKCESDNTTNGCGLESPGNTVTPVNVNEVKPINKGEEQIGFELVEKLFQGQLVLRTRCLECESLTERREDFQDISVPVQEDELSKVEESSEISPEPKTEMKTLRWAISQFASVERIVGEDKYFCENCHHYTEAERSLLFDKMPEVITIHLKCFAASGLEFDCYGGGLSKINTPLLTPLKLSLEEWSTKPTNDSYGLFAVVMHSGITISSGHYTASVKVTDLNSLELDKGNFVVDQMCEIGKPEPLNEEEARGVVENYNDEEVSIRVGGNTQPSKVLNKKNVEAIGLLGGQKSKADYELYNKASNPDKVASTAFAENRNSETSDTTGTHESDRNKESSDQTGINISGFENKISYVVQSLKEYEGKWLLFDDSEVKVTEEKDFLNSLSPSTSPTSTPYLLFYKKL
Method in brief: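 USP1/UAF1 complex (1nM) preincubated with compound 15 min at room temperature, then Ub-Rho substrate (150nM final) added. Fluorescence read kinetically at 480/540 nm, 6 reads every 60 seconds. Buffer: 50mM HEPES pH 7.8, 0.5mM EDTA, 0.1 mg/ml BSA, 1mM TCEP, 0.01% Tween-20.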

[11] = S16 Schwann cell PMP22 intronic element firefly luciferase assay (AID 624032; active = well fitted curve in the direction sought with a large enough effect; an effect the other way counts as inactive or inconclusive; also: nearly all actives have a fitted effect of over 30% in size)
Method in brief: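 Rat S16 Schwann cells stably carrying firefly luciferase driven by a PMP22 intronic element, in 10% FBS, treated 24 h at 37 C. ONE-Glo luminescence normalized to PTC124 control and DMSO (0%); curves classed by r2, magnitude and activity.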

[12] = qHTS profiling for inhibitors of Plasmodium falciparum proliferation (AID 504749; active = well fitted curve in the direction sought with a large enough effect; an effect the other way counts as inactive or inconclusive; also: nearly all actives have a fitted effect of over 60% in size); settings: P. falciparum in erythrocytes, SYBR Green DNA, 72 h, at 12.8 µM (top of the series)
Method in brief: (§1)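 P. falciparum-infected erythrocytes (0.3% parasitemia, 2.5% hematocrit) incubated with compound 72 h at 37 C, 5% CO2. Parasite DNA detected by SYBR Green after lysis, overnight at room temperature; normalised to 0.29 uM artemisinin and DMSO.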

C2A = test: as above; settings: P. falciparum in erythrocytes, SYBR Green DNA, 72 h; series mostly up to 12.8 µM
Method in brief: as §1

CP201 = test: as above; settings: P. falciparum in erythrocytes, SYBR Green DNA, 72 h; series mostly up to 12.8 µM
Method in brief: as §1

CP238 = test: as above; settings: P. falciparum in erythrocytes, SYBR Green DNA, 72 h; series mostly up to 12.8 µM
Method in brief: as §1

CP250 = test: as above; settings: P. falciparum in erythrocytes, SYBR Green DNA, 72 h; series mostly up to 12.8 µM
Method in brief: as §1

FAB9 = test: as above; settings: P. falciparum in erythrocytes, SYBR Green DNA, 72 h; series mostly up to 12.8 µM
Method in brief: as §1

JCK = test: as above; settings: P. falciparum in erythrocytes, SYBR Green DNA, 72 h; series mostly up to 12.8 µM
Method in brief: as §1

PC49 = test: as above; settings: P. falciparum in erythrocytes, SYBR Green DNA, 72 h; series mostly up to 12.8 µM
Method in brief: as §1

SC27B = test: as above; settings: P. falciparum in erythrocytes, SYBR Green DNA, 72 h; series mostly up to 12.8 µM
Method in brief: as §1

[13] = measured here: cell count channel max response
[14] = measured here: lipid channel max response

NC[C@@H]1O[C@H](O[C@@H]2[C@H](O[C@@H]3O[C@H](CO)[C@@H](O)[C@@H]3O)[C@@H](O)[C@@H](N)C[C@H]2N)[C@@H](N)[C@H](O)[C@@H]1O
outcome [1]: inactive
activity change, negative = inhibition [2]: -8.79% (inactive)
outcome [3]: inactive
Potency [4]: > 20.6 µM (inactive)
Potency [5]: > 20.6 µM (inactive)
Potency [6]: inactive
outcome [7]: inactive
activity change, negative = inhibition ([8]; at 25.7 µM (top of the series)): -2.12% (inactive)
max response [8, 13]: -8.12%
max response [8, 14]: -11.1%
outcome [9]: inactive
Potency [10]: inactive
Potency [11]: inactive
activity, negative = inhibition ([12]; parasite line A): -3.69% (inactive)
activity, negative = inhibition ([12]; parasite line B): 2.48% (inactive)
Potency (C2A): inactive
Potency (CP201): inactive
Potency (CP238): inactive
Potency (CP250): inactive
Potency (FAB9): inactive
Potency (JCK): inactive
Potency (PC49): inactive
Potency (SC27B): inactive

O=C1OCCN1/N=C\c1ccc([N+](=O)[O-])o1
outcome [1]: inactive
activity change, negative = inhibition [2]: -2.86% (inactive)
outcome [3]: inactive
Potency [4]: > 20.6 µM (inactive)
Potency [5]: > 20.6 µM (inactive)
Potency [6]: inactive
outcome [7]: inactive
activity change, negative = inhibition ([8]; at 25.7 µM (top of the series)): -2% (inactive)
max response [8, 13]: -13.3%
max response [8, 14]: -14.3%
Potency [10]: inactive

S=C(NC1CCCCC1)N1CCC([C@H]2C=NC=N2)CC1
outcome [1]: inactive
activity change, negative = inhibition [2]: -11% (inactive)
outcome [3]: inactive
Potency [4]: > 20.6 µM (inactive)
Potency [5]: > 20.6 µM (inactive)
Potency [6]: inactive
outcome [7]: inactive
activity change, negative = inhibition ([8]; at 25.7 µM (top of the series)): 2.27% (inactive)
max response [8, 13]: -0.275%
max response [8, 14]: 2.69%
Potency [10]: inactive

Cc1ccccc1OC[C@H](O)CO
outcome [1]: inactive
activity change, negative = inhibition [2]: 11.2% (inactive)
outcome [3]: inactive
Potency [4]: > 20.6 µM (inactive)
Potency [5]: > 20.6 µM (inactive)
Potency [6]: inactive
outcome [7]: inactive
activity change, negative = inhibition ([8]; at 25.7 µM (top of the series)): -0.676% (inactive)
max response [8, 13]: -3.4%
max response [8, 14]: -5.46%
Potency [10]: inactive

N[C@H](Cc1cc(I)c(Oc2cc(I)c(O)c(I)c2)c(I)c1)C(=O)O
outcome [1]: inactive
activity change, negative = inhibition [2]: -8.92% (inactive)
outcome [3]: inactive
Potency [4]: > 20.6 µM (inactive)
Potency [5]: > 20.6 µM (inactive)
Potency [6]: inactive
outcome [7]: inactive
activity change, negative = inhibition ([8]; at 25.7 µM (top of the series)): 1.16% (inactive)
max response [8, 13]: 20.1%
max response [8, 14]: 21%
Potency [10]: inactive

C=C1c2c(Cl)ccc(O)c2C(O)=C2C(=O)[C@@]3(O)C(O)=C(C(N)=O)C(=O)[C@@H](N(C)C)[C@@H]3[C@@H](O)[C@H]12
outcome [1]: inactive
activity change, negative = inhibition [2]: -26.3% (inactive)
outcome [3]: inactive
Potency [4]: > 20.6 µM (inactive)
Potency [5]: > 20.6 µM (inactive)
Potency [6]: inactive
activity change, negative = inhibition ([8]; at 25.7 µM (top of the series)): 1.11% (inactive)
max response [8, 13]: -8.18%
max response [8, 14]: -8.74%
outcome [9]: inactive
Potency [11]: inactive
Potency (CP201): inactive
Potency (CP238): inactive
Potency (CP250): inactive
Potency (FAB9): inactive
Potency (JCK): inactive
Potency (PC49): inactive

CC(=O)Nc1cc2ccccc2oc1=O
outcome [1]: inactive
activity change, negative = inhibition [2]: -6.5% (inactive)
outcome [3]: inactive
Potency [4]: > 20.6 µM (inactive)
Potency [5]: > 20.6 µM (inactive)
Potency [6]: inactive
outcome [7]: inactive
activity change, negative = inhibition ([8]; at 25.7 µM (top of the series)): 2.36% (inactive)
max response [8, 13]: -14.5%
max response [8, 14]: -11.4%
Potency [10]: inactive

CC(=O)OCC(=O)[C@@]1(OC(C)=O)[C@H](C)C[C@H]2[C@@H]3C[C@H](F)C4=CC(=O)C=C[C@@]4(C)[C@]3(F)[C@H](O)C[C@@]21C
outcome [1]: inactive
activity change, negative = inhibition [2]: 4% (inactive)
outcome [3]: inactive
Potency [4]: 0.00203 µM (active)
Potency [5]: 0.0775 µM (active)
Potency [6]: inactive
outcome [7]: inactive
activity change, negative = inhibition ([8]; at 25.7 µM (top of the series)): -2.11% (inactive)
max response [8, 13]: -15.4%
max response [8, 14]: -17.2%
Potency [10]: inactive

CC1=CC(=O)C2=C(C)CC[C@@H]3[C@@H](OC(=O)[C@H]3C)[C@H]12
outcome [1]: inactive
activity change, negative = inhibition [2]: -23.2% (inactive)
outcome [3]: inactive
Potency [4]: > 20.6 µM (inactive)
Potency [5]: > 20.6 µM (inactive)
Potency [6]: inactive
outcome [7]: inactive
activity change, negative = inhibition ([8]; at 25.7 µM (top of the series)): 0.93% (inactive)
max response [8, 13]: -15.8%
max response [8, 14]: -14.8%
Potency [10]: inactive

CO[C@H]1[C@H](O[C@H]2O[C@@H](C)[C@@H](O[C@@H]3C[C@](C)(O)[C@H](OC(=O)CC(C)C)[C@H](C)O3)[C@@H](N(C)C)[C@@H]2O)[C@@H](CC=O)C[C@@H](C)[C@@H](O)/C=C\C=C/C[C@@H](C)OC(=O)C[C@H]1OC(C)=O
outcome [1]: inactive
activity change, negative = inhibition [2]: -0.256% (inactive)
outcome [3]: inactive
Potency [4]: > 20.6 µM (inactive)
Potency [5]: > 20.6 µM (inactive)
Potency [6]: inactive
outcome [7]: inactive
activity change, negative = inhibition ([8]; at 25.7 µM (top of the series)): -3.13% (inactive)
max response [8, 13]: -10.5%
max response [8, 14]: -14%
outcome [9]: inactive
Potency [11]: inactive
Potency (FAB9): inactive
Potency (JCK): inactive
Potency (PC49): inactive
Potency (SC27B): inactive

Cc1cn([C@@H]2C[C@H](N=[N+]=N)[C@H](CO)O2)c(=O)[nH]c1=O
outcome [1]: inactive
activity change, negative = inhibition [2]: -2.1% (inactive)
outcome [3]: inactive
Potency [4]: > 20.6 µM (inactive)
Potency [5]: > 20.6 µM (inactive)
Potency [6]: inactive
outcome [7]: inactive
activity change, negative = inhibition ([8]; at 25.7 µM (top of the series)): -0.533% (inactive)
max response [8, 13]: -19.5%
max response [8, 14]: -18.3%
Potency [10]: inactive

CC(=O)/C(C)=N\O
outcome [1]: inactive
activity change, negative = inhibition [2]: 4.19% [at 38 µM] (inactive)
outcome [3]: inactive
Potency [4]: 7.38 µM (active) and > 46 µM (inactive)
Potency [5]: > 46 µM (inactive)
Potency [6]: inactive
outcome [7]: inactive
activity change, negative = inhibition ([8]; at 57.5 µM (top of the series)): -1.01% (inactive)
max response [8, 13]: -2.91%
max response [8, 14]: -2.64%
Potency [10]: inactive

C/C(=C(/CCO)SSC[C@@H]1CCCO1)N(C=O)Cc1cnc(C)nc1N
outcome [1]: inactive
activity change, negative = inhibition [2]: -21.3% (inactive)
outcome [3]: inactive
Potency [4]: > 20.6 µM (inactive)
Potency [5]: > 20.6 µM (inactive)
Potency [6]: inactive
outcome [7]: inactive
activity change, negative = inhibition ([8]; at 25.7 µM (top of the series)): -0.641% (inactive)
max response [8, 13]: -21%
max response [8, 14]: -20.8%
Potency [10]: inactive
